Test results: PubChem BioAssay (Tox21)
Unmarked numbers belong to inactive results. Records with an inconclusive call do not appear. Entries that show only a call come without a potency. Active and inactive are the calls of the source. Unless noted, the call rests on the fitted dose curve; in most records, active means well fitted curve in the direction sought with a large enough effect in the repeat runs; inconclusive means weak or mixed curves; inactive means no such curve, though single readings can be large; an effect the other way counts as inactive or inconclusive.

Key:
[1] = target: Progesterone receptor (Homo sapiens) (UniProt P06401); experiment: qHTS assay to identify small molecule agonists of the progesterone receptor (PR) signaling pathway (AID 1346784; calls by dose curve; further: nearly all actives have a fitted effect of over 30% in size; further: potency means the concentration at half of the fitted maximal effect)
How it was run: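 Compounds were tested for PR agonism in HEK 293T cells bearing a beta-lactamase gene under UAS control. Treatment lasted 16 hr at 37C; signal came from fluorescence of a FRET substrate.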

[2] = target: Progesterone receptor (Homo sapiens) (UniProt P06401); experiment: qHTS assay to identify small molecule antagonists of the progesterone receptor (PR) signaling pathway (AID 1346795; active means well fitted inhibition curve with a large enough effect in the signal ratio in the repeat runs, not every such curve was filed as active; the % refers to the signal ratio)
How it was run: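 In HEK293T cells bearing the PR-UAS-bla reporter, compound effects on promegestone-driven (1 nM) beta-lactamase expression are assessed after 16 hr using a fluorescent FRET substrate incubated 2 hr at room temperature.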

[3] = qHTS assay to identify small molecule agonists of the progesterone receptor (PR) signaling pathway - cell viability counter screen (AID 1346799; calls by dose curve; further: nearly all actives have a fitted effect of over 45% in size; further: potency means the concentration at half of the fitted maximal effect)
How it was run: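 Here, 3,000 PR-UAS-bla HEK293T cells per well were treated with compounds for 16 hr after a 6 hr preincubation at 37C and 5% CO2; cell viability is the CellTiter-Glo luminescence signal.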

[4] = qHTS assay to identify small molecule antagonists of the TGF-beta/Smad signaling pathway - cell viability counter screen (AID 1346824); further: nearly all actives have a fitted effect of over 50% in size; further: potency means the concentration at half of the fitted maximal effect
How it was run: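 SBE-bla HEK 293T cells, incubated overnight, then compound plus 0.25 ng/mL TGF-beta1 (stock added) for 5 hr at 37 C. Viability was read in the same wells by CellTiter-Glo luminescence after 30 min at room temperature.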

[5] = qHTS assay to identify small molecule agonists of the TGF-beta/Smad signaling pathway - cell viability counter screen (AID 1346829); further: nearly all actives have a fitted effect of over 45% in size; further: potency means the concentration at half of the fitted maximal effect
How it was run: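 In parallel with the Smad reporter read, viability of HEK 293T cells stably carrying SBE-bla is quantified by ATP luminescence following 5 hr compound treatment.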

[6] = qHTS assay to identify small molecule agonists of the TGF-beta/Smad signaling pathway (AID 1346859; active means well fitted activation curve with a large enough effect in the signal ratio in the repeat runs, not every such curve was filed as active; the % refers to the signal ratio; further: series mostly up to about 77 µM)
How it was run: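 Each well held 4,000 SBE-bla HEK 293T cells incubated overnight before compound addition; 5 hr later the cleavable FRET substrate went on for 2 hr at room temperature, and fluorescence was read at two emissions.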

[7] = target: Thyrotropin-releasing hormone receptor (Homo sapiens) (UniProt P34981); experiment: qHTS assay to identify small molecule antagonists of the thyrotropin-releasing hormone receptor (TRHR) signaling pathway (AID 1346877; active means well fitted inhibition curve with a large enough effect in the repeat runs, not every such curve was filed as active; further: series mostly up to about 51 µM)
How it was run: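 TRHR-expressing HEK293 cells loaded with calcium dye for 2 h at 37 C; compounds pre-incubated 5 min at room temperature before TRH challenge at 1 nM final. Intracellular calcium fluorescence read kinetically for 3 min; 15 concentrations in triplicate.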

[8] = target: Thyrotropin-releasing hormone receptor (Homo sapiens) (UniProt P34981); experiment: qHTS assay to identify small molecule agonists of the thyrotropin-releasing hormone receptor (TRHR) signaling pathway (AID 1346891; calls by dose curve; further: series mostly up to about 58 µM)
How it was run: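 Screening of agonists relied on calcium signalling in HEK293 cells expressing human TRHR: dye loading 2 h at 37 °C preceded compound addition and a 3-min fluorescence time course.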

[9] = Human pregnane X receptor (PXR) small molecule agonists, qHTS cell viability counter screen (AID 1346977); further: nearly all actives have a fitted effect of over 50% in size; further: potency means the concentration at half of the fitted maximal effect
How it was run: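 Tox21 qHTS format; PXR-Luc HepG2, 2,000/well, charcoal-stripped FBS 5%. Cpd exposure 24hr. Read: CellTiter-Fluor fluorescence, multiplexed with luciferase.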

[10] = Caspase-3/7 induction in HepG2 cells by small molecules, qHTS assay (AID 1346978); further: nearly all actives have a fitted effect of over 15% in size
How it was run: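 Wild-type HepG2 cells, 2,000/well, settled 5 hr at 37 C and 5% CO2, then compound-treated for 17 hr; caspase-3/7 activity read by luminescent Caspase-Glo 3/7 after 30 min at room temperature.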

[11] = Caspase-3/7 induction in CHO-K1 cells by small molecules, qHTS cell viability counter screen (AID 1346979); further: nearly all actives have a fitted effect of over 35% in size; further: potency means the concentration at half of the fitted maximal effect
How it was run: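 CellTiter-Fluor viability check, qHTS format: wild-type CHO-K1, 16hr compound treatment, 1hr reagent incubation, fluorescence read.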

[12] = Caspase-3/7 induction in CHO-K1 cells by small molecules, qHTS assay (AID 1346980); further: nearly all actives have a fitted effect of over 15% in size
How it was run: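 Wild-type CHO-K1 cells exposed to compounds for 17hr at 37 C, 5% CO2. Caspase-3/7 activity then measured by Caspase-Glo 3/7 luminescence after 30min at room temperature.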

[13] = Caspase-3/7 induction in HepG2 cells by small molecules, qHTS cell viability counter screen (AID 1346981); further: nearly all actives have a fitted effect of over 30% in size; further: potency means the concentration at half of the fitted maximal effect
How it was run: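 Wild-type HepG2 cells, 2,000/well, settled 5 hr at 37 C, 5% CO2 before compound addition. Viability read by CellTiter-Fluor fluorescence, reagent added after 16 hr compound exposure, then 1 hr at 37C, in the same wells as the caspase read.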

[14] = target: Nuclear receptor subfamily 1 group I member 2 (Homo sapiens) (UniProt O75469); experiment: Human pregnane X receptor (PXR) small molecule agonists, qHTS assay (AID 1346982); further: nearly all actives have a fitted effect of over 35% in size; further: potency means the concentration at half of the fitted maximal effect
How it was run: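 PXR-Luc HepG2 reporter cells (CYP3A4-driven luciferase) in 5% charcoal-stripped FBS medium, plated 5 h before compound addition, then treated 24 h at 37C. Luciferase read by ONE-Glo luminescence after 30 min at room temperature.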

[15] = target: Cytochrome P450 2D6 (Homo sapiens) (UniProt P10635); experiment: Cytochrome P450 Family 2 Subfamily D Member 6 (CYP2D6) small molecule antagonists: luciferase reporter qHTS assay (AID 1671196); further: nearly all actives have a fitted effect of over 50% in size; further: potency means the concentration at half of the fitted maximal effect
How it was run: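 Cell-free P450-Glo system: CYP2D6 with proluciferin substrate was pre-incubated with compound for 10 min, then reacted with NADPH regeneration for 1 h at room temperature. Luciferin product was detected after 20 min, and data were reported as relative luminescence units.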

[16] = target: Cytochrome P450 2C19 (Homo sapiens) (UniProt P33261); experiment: Cytochrome P450 Family 2 Subfamily C Member 19 (CYP2C19) small molecule antagonists: luciferase reporter qHTS assay (AID 1671197); further: nearly all actives have a fitted effect of over 65% in size; further: potency means the concentration at half of the fitted maximal effect
How it was run: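 Compounds were tested on CYP2C19 activity via proluciferin conversion to luciferin. The 37C, 1 h reaction followed NADPH addition; detection reagent stopped it.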

[17] = qHTS assay to identify small molecule antagonists of the progesterone receptor (PR) signaling pathway - cell viability counter screen (AID 1346798); further: nearly all actives have a fitted effect of over 50% in size; further: potency means the concentration at half of the fitted maximal effect
How it was run: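 Following a 4 hr attachment, PR-UAS-bla HEK293T cells in charcoal-stripped FBS medium were exposed to compounds with R5020 for 16 hr; CellTiter-Glo was added and luminescence read after 30 min at room temperature.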

[18] = target: Nuclear receptor subfamily 1 group I member 2 (Rattus norvegicus) (UniProt Q9R1A7); experiment: Rat pregnane X receptor (rPXR) activation by small molecules, qHTS assay (AID 1346983); conditions: rPXR luciferase reporter cells, One-Glo luminescence, 24 h; stronger effect = higher value; further: nearly all actives have a fitted effect of over 20% in size
How it was run: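 Cell-based rPXR activation assay: rPXR cells, 2,000 per well, rested 5hr at 37 C, then exposed to compounds in DMSO for 24 hr at 37 C. Luciferase activity read by One-Glo luminescence after 30 min at room temperature.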

[19] = target: Nuclear receptor subfamily 1 group I member 2 (Homo sapiens) (UniProt O75469); experiment: CYP3A4 induction through human pregnane X receptor (PXR) by small molecules, qHTS assay (AID 1346984); further: nearly all actives have a fitted effect of over 40% in size
How it was run: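 DPX-2 HepG2 cells carrying a PXR response element and CYP3A4-promoter luciferase construct, treated with compounds 24 hr at 37C. Then P450-Glo CYP3A4 Luciferin-IPA substrate (3uM final) for 3 hr at 37C, One-Glo added, luminescence read.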

[20] = target: Nuclear receptor subfamily 1 group I member 2 (Homo sapiens) (UniProt O75469); experiment: Human pregnane X receptor (PXR) activation by small molecules, qHTS assay (AID 1346985); further: nearly all actives have a fitted effect of over 40% in size
How it was run: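 DPX-2 cells (HepG2 co-transfected with a PXR response element and a CYP3A4-promoter luciferase construct) were seeded at 2,000 per well, rested 5 hr at 37C, then exposed to DMSO-dissolved compounds for 24 hr. Activation was read as luciferase luminescence.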

Thyrotropin-releasing hormone receptor (Homo sapiens), sequence (P34981 whole entry, looked up): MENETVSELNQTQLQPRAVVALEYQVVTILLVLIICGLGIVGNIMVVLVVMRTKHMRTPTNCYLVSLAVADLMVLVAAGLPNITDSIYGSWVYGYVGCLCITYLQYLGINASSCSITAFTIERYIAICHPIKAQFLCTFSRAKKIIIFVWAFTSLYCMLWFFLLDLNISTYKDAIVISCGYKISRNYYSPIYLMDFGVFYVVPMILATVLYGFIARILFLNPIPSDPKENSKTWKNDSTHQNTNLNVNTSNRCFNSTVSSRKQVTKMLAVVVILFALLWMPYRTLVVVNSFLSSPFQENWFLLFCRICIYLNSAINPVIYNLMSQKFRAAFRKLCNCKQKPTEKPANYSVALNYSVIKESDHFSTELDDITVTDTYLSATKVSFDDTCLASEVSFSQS
Cytochrome P450 2C19 (Homo sapiens), sequence (P33261 whole entry, looked up): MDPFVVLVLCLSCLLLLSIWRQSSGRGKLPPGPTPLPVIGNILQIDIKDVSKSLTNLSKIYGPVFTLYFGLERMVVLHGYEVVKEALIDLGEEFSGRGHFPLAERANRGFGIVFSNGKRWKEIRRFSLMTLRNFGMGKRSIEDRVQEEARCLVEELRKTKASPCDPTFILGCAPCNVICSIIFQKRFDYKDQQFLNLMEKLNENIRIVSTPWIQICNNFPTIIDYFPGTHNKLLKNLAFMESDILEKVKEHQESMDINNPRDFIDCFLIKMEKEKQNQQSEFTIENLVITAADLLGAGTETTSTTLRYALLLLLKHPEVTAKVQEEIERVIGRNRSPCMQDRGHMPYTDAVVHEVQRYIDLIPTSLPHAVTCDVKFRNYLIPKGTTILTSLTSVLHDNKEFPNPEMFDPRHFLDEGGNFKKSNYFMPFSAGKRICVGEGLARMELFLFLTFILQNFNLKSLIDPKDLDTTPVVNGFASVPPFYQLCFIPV
Nuclear receptor subfamily 1 group I member 2 (Homo sapiens), sequence (O75469 whole entry, looked up): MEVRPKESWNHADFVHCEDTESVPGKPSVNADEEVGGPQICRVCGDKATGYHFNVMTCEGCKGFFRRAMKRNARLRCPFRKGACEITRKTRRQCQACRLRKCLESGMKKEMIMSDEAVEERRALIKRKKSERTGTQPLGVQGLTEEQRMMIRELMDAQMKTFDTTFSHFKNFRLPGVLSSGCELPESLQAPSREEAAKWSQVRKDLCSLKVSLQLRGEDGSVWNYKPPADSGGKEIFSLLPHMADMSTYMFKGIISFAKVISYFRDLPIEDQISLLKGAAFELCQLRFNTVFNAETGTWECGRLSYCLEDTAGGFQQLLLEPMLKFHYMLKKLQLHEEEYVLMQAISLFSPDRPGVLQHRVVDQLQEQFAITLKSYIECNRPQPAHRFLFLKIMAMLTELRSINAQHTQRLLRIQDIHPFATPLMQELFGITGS
Cytochrome P450 2D6 (Homo sapiens), sequence (P10635 whole entry, looked up): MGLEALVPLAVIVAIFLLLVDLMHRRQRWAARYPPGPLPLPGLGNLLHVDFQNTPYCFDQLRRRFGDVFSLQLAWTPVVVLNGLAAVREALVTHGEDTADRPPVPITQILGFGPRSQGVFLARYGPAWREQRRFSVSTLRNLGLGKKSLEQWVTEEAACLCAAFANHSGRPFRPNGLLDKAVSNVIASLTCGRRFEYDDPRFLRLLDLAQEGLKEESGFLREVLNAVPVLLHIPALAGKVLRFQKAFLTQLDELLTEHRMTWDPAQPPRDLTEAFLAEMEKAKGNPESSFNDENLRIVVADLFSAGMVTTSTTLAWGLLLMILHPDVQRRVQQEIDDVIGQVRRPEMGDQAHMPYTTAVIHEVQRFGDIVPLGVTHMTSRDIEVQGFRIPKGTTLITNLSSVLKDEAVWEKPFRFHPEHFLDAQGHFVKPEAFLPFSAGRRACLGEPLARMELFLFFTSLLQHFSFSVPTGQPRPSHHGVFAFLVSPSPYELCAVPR
Progesterone receptor (Homo sapiens), sequence (P06401 whole entry, looked up): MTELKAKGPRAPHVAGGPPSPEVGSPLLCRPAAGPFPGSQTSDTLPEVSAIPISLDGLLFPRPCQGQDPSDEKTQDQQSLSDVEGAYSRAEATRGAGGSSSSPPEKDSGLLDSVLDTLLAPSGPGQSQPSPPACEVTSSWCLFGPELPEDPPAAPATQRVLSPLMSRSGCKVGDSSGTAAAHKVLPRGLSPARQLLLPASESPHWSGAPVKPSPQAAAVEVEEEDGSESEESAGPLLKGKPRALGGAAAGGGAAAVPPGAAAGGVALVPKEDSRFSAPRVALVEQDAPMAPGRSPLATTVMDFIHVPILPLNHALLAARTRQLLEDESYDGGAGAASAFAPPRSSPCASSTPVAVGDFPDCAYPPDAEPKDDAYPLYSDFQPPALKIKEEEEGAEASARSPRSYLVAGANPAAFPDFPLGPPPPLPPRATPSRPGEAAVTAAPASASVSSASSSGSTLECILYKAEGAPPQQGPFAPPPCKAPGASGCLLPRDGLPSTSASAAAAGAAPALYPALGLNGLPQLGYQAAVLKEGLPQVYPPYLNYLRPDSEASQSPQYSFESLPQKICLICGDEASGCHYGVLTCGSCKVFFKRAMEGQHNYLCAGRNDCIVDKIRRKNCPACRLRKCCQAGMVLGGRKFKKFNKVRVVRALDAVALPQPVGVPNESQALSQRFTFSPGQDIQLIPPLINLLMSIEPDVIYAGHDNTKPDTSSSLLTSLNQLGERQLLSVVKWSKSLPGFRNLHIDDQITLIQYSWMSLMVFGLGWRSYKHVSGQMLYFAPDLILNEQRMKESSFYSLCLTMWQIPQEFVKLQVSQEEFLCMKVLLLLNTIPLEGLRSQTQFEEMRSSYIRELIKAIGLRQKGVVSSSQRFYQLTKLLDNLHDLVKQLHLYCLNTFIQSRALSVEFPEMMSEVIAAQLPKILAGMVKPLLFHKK
Nuclear receptor subfamily 1 group I member 2 (Rattus norvegicus), sequence (Q9R1A7 whole entry, looked up): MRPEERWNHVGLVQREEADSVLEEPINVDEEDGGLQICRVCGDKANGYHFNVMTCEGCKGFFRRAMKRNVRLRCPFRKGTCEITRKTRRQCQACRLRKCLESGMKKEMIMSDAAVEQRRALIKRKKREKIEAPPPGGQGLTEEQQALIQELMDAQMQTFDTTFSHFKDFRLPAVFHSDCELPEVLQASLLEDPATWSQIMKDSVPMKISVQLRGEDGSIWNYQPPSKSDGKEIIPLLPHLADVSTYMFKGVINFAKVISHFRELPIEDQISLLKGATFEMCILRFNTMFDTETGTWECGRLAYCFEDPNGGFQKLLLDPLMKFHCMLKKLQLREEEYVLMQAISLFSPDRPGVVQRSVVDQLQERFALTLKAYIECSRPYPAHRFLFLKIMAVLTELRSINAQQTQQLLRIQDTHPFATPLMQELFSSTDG

SMILES | Potency [1] | Potency [2] | Potency [3] | Potency [4] | Potency [5] | Potency [6] | Potency [7] | outcome [8] | Potency [9] | Potency [10] | Potency [11] | Potency [12] | Potency [13] | Potency [14] | Potency [15] | Potency [16] | Potency [17] | max activation [18] [%] | Potency [19] | Potency [20]
CCCCCCOC(=O)C(C)CC (stereo not given) | inactive | inactive | inactive | inactive | inactive | inactive | inactive | inactive | inactive | inactive | inactive | inactive | inactive | inactive | inactive | inactive |  |  |  | 
CN1CCC[C@@H]1CCO[C@](C)(c1ccccc1)c1ccc(Cl)cc1 | inactive |  | 8.41 µM (active) | inactive | inactive | inactive | inactive | inactive | 21.1 µM (active) |  | 26.6 µM (active) | inactive |  |  |  |  | 21.1 µM (active) | 6.7 |  | 
CC(N=C(NC#N)Nc1ccncc1)C(C)(C)C (stereo not given) | inactive | inactive | inactive | inactive | inactive | inactive | inactive |  | inactive | inactive | inactive | inactive | inactive |  |  | 1.55 µM (active) |  | -8.82 |  | 
CC1(C)CCC[C@]2(C)[C@H]3CC(=O)O[C@]3(C)CC[C@@H]12 | inactive |  | inactive | inactive | inactive |  | inactive |  | inactive | inactive | inactive | inactive | inactive | 30.6 µM (active) |  |  |  |  |  | 
O=C(O)c1cc(O)c2ccccc2c1O | inactive |  | inactive | 4.9 µM (active) | 3.09 µM (active) |  | inactive | inactive | 7.7 µM (active) | inactive | 6.11 µM (active) | inactive | 9.69 µM (active) | 1.93 µM (active) | 35.6 µM (active) | 7.1 µM (active) | inactive |  |  | 
Cc1cc(C)c(/C=C2\C(=O)Nc3ccccc32)[nH]1 | inactive |  | inactive | inactive | inactive |  | inactive |  |  | inactive | inactive |  |  | inactive | inactive | 7.76 µM (active) | inactive | -0.232 |  | 
C#C[C@]1(OC(C)=O)CC[C@H]2[C@@H]3CCC4=C[C@@H](OC(C)=O)CC[C@@H]4[C@H]3CC[C@@]21C | 0.0237 µM (active) |  |  | inactive | inactive | inactive |  |  |  | inactive | 33.5 µM (active) | inactive | inactive | 29.8 µM (active) | inactive | 21.9 µM (active) |  | 3.89 | inactive | 
CC[N+](CC)(CC)CCOc1ccc(/C=C/c2ccccc2)cc1 | inactive |  |  | inactive | inactive | inactive | inactive | inactive | inactive | inactive | inactive | inactive | inactive | inactive | 15.5 µM (active) |  | inactive | -2.42 | inactive | inactive
OCCN1CCN(CCCN2c3ccccc3Sc3ccc(C(F)(F)F)cc32)CC1 | inactive |  | 10.6 µM (active) | inactive | inactive |  | inactive | inactive | 33.5 µM (active) |  | 29.8 µM (active) |  |  | inactive |  |  |  |  |  | 
O=C(O)c1cc(N=Nc2ccc([N+](=O)[O-])cc2)ccc1O | inactive |  |  | inactive | inactive |  | inactive | inactive | 53.5 µM (active) | inactive | 47.7 µM (active) | inactive | 53.5 µM (active) | 0.301 µM (active) | 69.7 µM (active) | 39.2 µM (active) |  |  |  | 
CC(C)=CCC1=C(O)c2ccccc2C(=O)C1=O | inactive |  |  | inactive | inactive | inactive | inactive | inactive | 60.8 µM (active) | inactive | 30.5 µM (active) | inactive | 60.8 µM (active) | 19.2 µM (active) | 44.6 µM (active) | 28.1 µM (active) |  |  |  | 
CCCCCCCCCCC[C@@H](C[C@@H]1OC(=O)[C@H]1CCCCCC)OC(=O)[C@H](CC(C)C)NC=O | inactive |  |  | inactive | inactive | inactive | inactive | inactive | inactive | inactive | 16.8 µM (active) | inactive | inactive | inactive | inactive |  | inactive | -3.72 | inactive | inactive
O=c1c(O)c(-c2ccc(O)cc2O)oc2cc(O)cc(O)c12 | inactive |  | inactive | inactive | inactive |  | inactive |  |  | inactive |  | inactive |  |  |  | inactive | inactive |  |  | 
COC1=C(OC)C(=O)C(CCCCCCCCCCO)=C(C)C1=O | inactive |  |  | inactive | inactive | inactive | inactive | inactive | inactive | inactive | 23.7 µM (active) | inactive | inactive | inactive | 34.7 µM (active) | 4.9 µM (active) |  | 4.16 | inactive | inactive
COc1c(C)c2c(c(O)c1C/C=C(\C)CCC(=O)OCCN1CCOCC1)C(=O)OC2 | inactive |  | 0.237 µM (active) | inactive | inactive | inactive | inactive | inactive | inactive | inactive | 0.841 µM (active) | inactive | inactive |  | inactive |  |  | -3.72 | inactive | inactive
